# The entries come from a sample that favours hits as a whole.
# Shiga toxin inh: A qHTS for Small Molecule Inhibitors of Shiga Toxin | actives 9.2% (n = 290,000) | Vero cells, Shiga toxin protein synthesis inhibition reporter | inhibition, % at 38.7 µM; in the data active means inhibition mostly above about 28%, no sharp cut-off; inactive means mostly below about 43%; further: 0% is about no effect
# NS1 function inh: qHTS Assay for Inhibitors of Influenza NS1 Protein Function | Potency, µM (highest dose often 46.1 µM), without a hit: top-dose activity, positive = more growth | actives 0.4% (n = 270,000) | AID 2326, 2010; calls by dose curve; further: potency means the concentration at half of the fitted maximal effect; actives are rising curves; nearly all actives have a fitted effect of over 50% in size
#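 OD600 was taken as the measure of yeast growth restored by compound in an NS1-expressing S. cerevisiae strain. Cells had been washed out of glucose medium and diluted 1:100 into galactose -URA medium, pH 6.0.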
# AmpC no deterg: qHTS Inhibitors of AmpC Beta-Lactamase (assay without detergent). P00811. AmpC nitrocefin hydrolysis, absorbance 480 nm, 0.0001% Triton. Potency, µM (doses to about 57.1 µM), for the others: at the top dose activity change, negative = inhibition, hits mostly inhibitors. actives 0.52% (n = 330,000);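 further: potency means the concentration at half of the fitted maximal effect; plate controls were no compound for no effect and no enzyme for full effect; nearly all actives have a fitted effect of over 20% in size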
# Target sequence (P00811 whole entry, looked up): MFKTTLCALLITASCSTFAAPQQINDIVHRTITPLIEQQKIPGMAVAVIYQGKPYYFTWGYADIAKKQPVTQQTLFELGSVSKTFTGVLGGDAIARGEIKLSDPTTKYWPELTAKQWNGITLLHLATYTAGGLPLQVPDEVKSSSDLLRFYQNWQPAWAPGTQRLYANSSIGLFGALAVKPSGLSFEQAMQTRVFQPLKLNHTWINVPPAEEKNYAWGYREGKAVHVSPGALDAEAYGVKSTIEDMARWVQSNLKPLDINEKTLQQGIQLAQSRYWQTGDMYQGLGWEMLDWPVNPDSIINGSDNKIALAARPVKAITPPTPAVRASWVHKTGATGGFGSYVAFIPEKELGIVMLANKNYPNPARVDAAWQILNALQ
#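 20 mM phosphate pH 7.0 + 0.01% (detergent screen) or 0.0001% Triton X-100; 5.3 nM AmpC reagent; cpd preinc 15 min RT; nitrocefin (800 uM stock) to start; A480 q20 s × 4 min; Activity was normalised to no-enzyme and no-compound control wells.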
# Cycloheximide cs: Cycloheximide Counterscreen for Small Molecule Inhibitors of Shiga Toxin | cell reporter, cycloheximide protein synthesis inhibition counterscreen | max response, % | actives 12% (n = 300,000); in the data active means max response mostly above about 13%, no sharp cut-off; inactive means mostly below about 14%; further: read at 38.3 µM for the half of the compounds with a filed dose; 0% is about no effect
# AmpC detergent: qHTS Inhibitors of AmpC Beta-Lactamase (assay with detergent) | P00811 | AmpC hydrolysis of nitrocefin, absorbance 480 nm, 0.01% Triton | Potency, µM (top dose mostly 114 µM), inactives show at the top dose activity change, negative = inhibition, actives largely listed as inhibitors | actives 0.041% (n = 370,000) | AID 485294, 2010;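 further: potency means the concentration at half of the fitted maximal effect; 0% = no-compound wells and -100% = no-enzyme wells; nearly all actives have a fitted effect of over 25% in size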
#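 AmpC (5.3 nM in the dispensed reagent) in 20 mM phosphate pH 7.0 with 0.01% (detergent screen) or 0.0001% Triton X-100 was preincubated with compounds for 15 min at room temperature. Nitrocefin was then added from an 800 uM solution, and hydrolysis was followed at 480 nm.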
# Active calls of the source: *; ? = inconclusive; . = no result shown. Unless noted, the call rests on the fitted dose curve; in most records, active means well fitted curve in the direction sought with a large enough effect; inconclusive means small, poorly fitted or top-dose-only effect, or another doubt; inactive means no such curve, though single readings can be large; an effect the other way counts as inactive or inconclusive.
SMILES,Shiga toxin inh,NS1 function inh,AmpC no deterg,Cycloheximide cs,AmpC detergent
Cc1cc(C)n(-c2ccc(Cl)c(C(=O)O)c2)n1,46,-9%,-16%,44*,-4%
COc1ccc(-c2nc(C)c(CCNC(=O)c3ccco3)s2)cc1,.,.,.,.,3%
Cc1cc(C)nc(CCNC(=O)c2cc(COc3ccccc3)on2)n1,56*,-23%,6%,36*,3%
S=C(NCCc1ccccc1)NN=C1CCCCCC1,78*,6%,-26%,54*,-1%
CC(=O)Nc1ccc(NC(=O)c2ccc3c(c2)CCN3S(=O)(=O)c2ccc(C)cc2)cc1,.,.,.,.,2%
COc1ccc(NC(C)=[N+](C)CCNS(=O)(=O)c2ccc(Cl)cc2)cc1Cl,21,7%,-1%,16*,0%
Cc1ccc(CN(C(=O)c2ccc(C(C)(C)C)cc2)c2ccccn2)o1,.,.,.,.,-5%
Cc1ccc(OCC(=O)N2CCN(C)CC2)c(Br)c1,93*,-1%,-14%,21*,?
CN(C)CN1CSC(=S)N(CN(C)C)C1,.,-15%,.,.,.
COc1cc(NC(=O)c2ccc3c(c2)OCO3)c2ncccc2c1,26,4%,-33%,9,7%
O=C(Oc1c(Cl)cc(Cl)c2ccccc12)N1CCCCC1,35,11%,-14%,14,-6%
COc1cccc(OC)c1OCCCOc1cccc2cccnc12,127*,-34%,56%,21*,1%
C=CCn1c(SCc2ccccc2)nc2scc(-c3ccc(C)o3)c2c1=O,-5,9%,-1%,1,-1%
CCCOc1ccc(CNC(=O)C2CCCN(c3nc4c(C)cc(C)cc4s3)C2)cc1 (stereo not drawn),.,.,.,.,25%
COc1ccc(-n2c(O)c(/C=N/NS(=O)(=O)c3cc(C)ccc3C)c3ccccc3c2=O)cc1OC,-5,28%,91%,-3,-5%
CCOC(=O)c1ccc(N=c2ssnc2Cl)cc1,53*,.,-42%,23*,1%
Cc1cc(N2CCN(C)CC2)nc2ccc(NC(=O)c3ccc(Br)o3)cc12,101*,-1%,96%,26*,-3%
Cc1cccc(NC(=O)c2ccc(OCC3CCCO3)cc2)c1C (stereo not drawn),45*,-6%,-43%,30*,-9%
O=C(c1cc(COc2ccc(F)cc2Cl)on1)N1CCN(C2CCCCC2)C(=O)C1,13,-107%,201%,9,-7%
COc1cc(Cl)ccc1OCc1cc(C(=O)NC(C)Cc2cnccn2)no1 (stereo not drawn),70*,-28%,40%,42*,1%
CCOCCCNC(=S)Nc1ccc(Br)cc1Cl,36,-6%,-27%,12*,2%
CSc1ccc(/C=N/Nc2ccc(Cl)c(C(=O)O)c2)cc1,189*,.,-27%,52*,-17%
O=C(CSCc1ccc(F)cc1)Nc1ccccc1,53*,-3%,-26%,30*,2%
CC(C)Cn1c(SCC(=O)N(C)c2c(N)n(Cc3ccccc3)c(=O)[nH]c2=O)nc2ccccc21,.,.,-7%,.,?
Clc1ccc2nc(CSCc3ccccc3)cn2c1,99*,.,-51%,49*,-6%
SMILES,Shiga toxin inh,NS1 function inh,AmpC no deterg,Cycloheximide cs,AmpC detergent
CCOC(=O)/C(C#N)=C/c1c(N2CCN(c3ccccc3)CC2)nc2ccccn2c1=O,18,3%,7%,41*,-7%
Cn1nnnc1Sc1ncnc2scc(-c3ccc4c(c3)OCO4)c12,.,.,-21%,.,.
Nc1ccc(-c2nc3ccc(N)cc3[nH]2)cc1,40,.,-19%,24*,-13%
O=C(NCC(=O)N(c1cnc2ccccc2c1)C(C(=O)NC1CCCC1)c1ccncc1)c1ccco1 (stereo not drawn),18,-10%,1%,15*,?
CC1=C(C(=O)NCc2ccccn2)C2(CCC(C)CC2)OC1=O (stereo not drawn),-2,-6%,2.8µM*,-3,?
Cc1cccc(N(C)C(=O)c2cc3c(=O)oc4ccc(C)cc4c3s2)c1,.,.,.,.,-1%
CCOC(=O)c1ccc(N/C=C/C(=O)c2ccc(OC)cc2)cc1,1,-9%,-17%,1,-3%
CCOc1ccc(-c2c(C)nn3c(-c4ccccc4)c(C(=O)NCCOC)cnc23)cc1OCC,.,.,.,.,17%
COc1ccccc1-c1nnc(NC(=O)C(C)Sc2nncn2C)s1 (stereo not drawn),18,.,-19%,15,7%
Clc1ccc(CNc2ccc(CNc3ncn[nH]3)cc2)cc1,66,-27%,-33%,18,?
Oc1c(C(c2ccccc2)N2CCN(Cc3ccccc3)CC2)sc2ncnn12 (stereo not drawn),-21,?,54%,-6,?
Cc1oc2c(c1C(=O)Nc1ccc(Cl)cc1F)C1=NCCN1C=N2,.,.,.,.,22%
O=C1C2CC=CCC2C(=O)N1Cc1ccccc1 (stereo not drawn),4,-6%,-2%,-3,8%
CC(=O)N1CCc2cc(S(=O)(=O)NC(CC(C)C)C(=O)NCc3ccccc3)ccc21 (stereo not drawn),.,.,.,.,1%
CC(C)N1CCN(Cc2nc(-c3ccccc3)cs2)CC1CCO (stereo not drawn),24,-5%,-5%,20*,3%
COc1ccc(N2CCN(C(CNC(=O)C(=O)NCCCN(C)C)c3cccnc3)CC2)cc1 (stereo not drawn),.,.,.,.,3%
N#C/C(=C\c1cccnc1)c1ccccn1,25,0%,-16%,11*,0%
Cc1c(C(=O)O)cccc1-c1ccc(C=O)o1,54*,5%,-24%,35*,?
COc1ccc(C(=O)Nc2ccc(Cl)c(Cl)c2)c(OC)n1,45*,-3%,-20%,21*,6%
Fc1ccccc1-n1cn[nH]c1=S,69*,.,-12%,28*,-8%
COc1ccccc1-c1ccc(NC2CCCC2)nn1,55*,-10%,-31%,24*,-5%
Cc1ccccc1CNC(=O)CCCC(=O)n1nc(C)c2ccccc21,-5,-29%,20%,-1,-4%
O=C(COc1ccc2c(c1)OCO2)Nc1cccc(F)c1,101*,-33%,-15%,35*,?
Cc1ccc(C)c(NC(=O)CN(C)C(=O)c2ccc(-c3ccc(Cl)cc3)o2)c1,.,.,-1%,.,-21%
CCOC(=O)c1c(-c2ccccc2)csc1NC(=O)c1cc(=O)c2ccc(C)cc2o1,.,.,.,.,19%
Cc1cc(C)nc(OC(=O)c2c(Cl)cc(Cl)cc2Cl)n1,-5,-5%,24%,7,1%
CCc1nc(Nc2ccccc2F)c2oc3ccccc3c2n1,24,-11%,6%,8,5%
CC1CCc2c(C(=O)NCc3cccnc3)csc2C1 (stereo not drawn),-7,2%,-12%,6,?
Cc1ccc(/C(N)=N/OC(=O)c2cccc(F)c2)cc1,115*,-16%,13%,38*,3%

# Screens deposited in PubChem by National Center for Advancing Translational Sciences (NCATS).
